Results on 13 compounds are retold here after PubChem BioAssay.

The source made the active and inactive calls. Unless noted, no rule for the calls is given here.

A short description of experiment [1]: compounds altering circadian rhythm period length – cell-based, LOPAC library, luminescence reporter (AID 2774).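 Also: values are relative to mean of DMSO wells on each plate.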 The settings on record: circadian reporter cells, at 7 µM, actives lie on both sides.
Experiment [2] concerns Aerobactin synthetase IucA (Klebsiella pneumoniae). As to the kind of experiment: inhibition of K. pneumoniae IucA enzyme – biochemical, Tocris library, absorbance (AID 1345561).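 Also: 100% = enzyme without compound and 0% = no enzyme.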 The note with it: purified IucA enzyme assay, absorbance (OD) read-out; stronger effect = lower value;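 tested at 8 µM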.
Experiment [3] in a line: viability loss with induced miR-34 in A549 – imaging, A549 dox-inducible miR-34, nuclei and caspase counts, primary screen (AID 1347080;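 active = compounds whose cell count with miR-34 switched on is under 0.7 times the count with it off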). The note with it: A549 miR-34 inducible, Hoechst nuclei count, 48 h.
The nature of experiment [4]: galactose survival enhancers in mitochondrial complex I cybrids – cell-based, galactose medium, ATP luminescence, primary screen (AID 1645843;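 active = z-score of at least 1.8 in each of two replicates, scored against plate mean and spread of sample wells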;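 also: positive z means more ATP and so rescue of galactose-driven cybrid death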). The note with it: complex I mutant cybrid cells, 72 h, stronger effect = higher value.
Experiment [5] is described as follows: P. berghei load reduction in hepatocytes – cell-based, HepG2, luciferase luminescence, HepG2 viability, primary screen (AID 624349; in the data active = parasite load remaining mostly below about 12%, no sharp cut-off; inactive = mostly above about 10%;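 also: 100% = mean of DMSO negative control wells on the same plate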). The note with it: P. berghei liver stage in HepG2, luciferase luminescence, concentration not given here; parasite load remaining: stronger effect = lower value; viability: measured here: HepG2 viability without parasites.
Experiment [6] concerns Hepatitis C virus NS3 helicase. As to the kind of experiment: blockers of NS3h binding to ssDNA – biochemical, fluorescence polarization, LOPAC1280 library, primary screen (AID 687035; in the data active = inhibition above about 37%). The settings on record: Purified HCV NS3 helicase, Cy5-dT15 ssDNA binding fluorescence polarization; stronger effect = higher value; concentration not given here.
The nature of experiment [7]: compounds altering Cy5-DNA-NS3h complex signal – biochemical, LOPAC1280, artefact control for HCV NS3 helicase inhibitor project (AID 687037). The settings on record: Cy5-DNA-NS3h complex fluorescence interference counterscreen.
The mark [8] stands for this setting: stronger effect = lower value, cell number ratio, induced over uninduced.
Setting [9] is: measured here: relative caspase fold change +Dox/-Dox.
Where [10] appears, read: measured here: total cells with miR-34 induction, stronger effect = lower value.
[11] abbreviates: measured here: total cells without miR-34 induction.

`CN1CCN(c2ccc3ccccc3n2)CC1`: in experiment [1], the period change is -0.045 h (inactive). The remaining activity in experiment [2] is 109% (inactive). Moreover, the fold change in experiment [3] (setting [8]) was 0.923 (inactive); in experiment [3] (setting [9]) it was 0.813. For the same compound, the cell count in experiment [3] (setting [10]) worked out at 8930; in experiment [3] (setting [11]), 9670. In addition, in experiment [4], the z-score is -0.58 (inactive).
On to `c1cc(Cc2cnc[nH]2)ccn1`, for which, in experiment [2], the remaining activity was 105% (inactive). Besides, the fold change was 0.985 (inactive) in experiment [3] (setting [8]) and 1.35 in experiment [3] (setting [9]). In addition, the cell count in experiment [3] (setting [10]) came to 9560; in experiment [3] (setting [11]) it was 9710. Moreover, the z-score in experiment [4] is -0.25 (inactive).
Take `OC(Cc1ccncc1)C(Cl)(Cl)Cl` (stereo not given): the remaining activity in experiment [2] is 118% (inactive). Further, the fold change in experiment [3] (setting [8]) was 0.921 (inactive); in experiment [3] (setting [9]) it was 0.736. For the same compound, the cell count was 9270 in experiment [3] (setting [10]) and 10100 in experiment [3] (setting [11]). Besides, in experiment [4], the z-score is -0.53 (inactive).
`O=C1NC(=O)c2c1c1c3ccccc3n3c1c1c2c2ccccc2n1C1CCC3O1`: the parasite load remaining in experiment [5] is 66.3% (inactive). Further, in experiment [5], the viability turned out to be 60.2%. Also, the remaining activity in experiment [2] is 103% (inactive). Moreover, the fold change is 1.12 (inactive) in experiment [3] (setting [8]) and 1.11 in experiment [3] (setting [9]). For the same compound, the cell count in experiment [3] (setting [10]) was 5410; in experiment [3] (setting [11]) it was 4820. For the same compound, the z-score in experiment [4] is -0.395 (inactive).
With `O=C1NC(=O)c2c1c1c3ccccc3[nH]c1c1[nH]c3ccccc3c21`, in experiment [5], the parasite load remaining was 79.1% (inactive). The viability in experiment [5] stood at 159%. Besides, in experiment [2], the remaining activity was 93.4% (inactive). Further, the fold change was 0.78 (inactive) in experiment [3] (stronger effect = lower value) and 1.58 in experiment [3] (setting [9]). Besides, the cell count is 3660 in experiment [3] (setting [10]) and 4680 in experiment [3] (setting [11]). For the same compound, the z-score in experiment [4] was -0.6 (inactive).
Consider `CC(=O)[C@H]1CC[C@H]2[C@@H]3CCC4C[C@](C)(O)CC[C@]4(C)[C@H]3CC[C@]12C` (stereo not given in full), for which, in experiment [2], the remaining activity was 103% (inactive). Further, the values for the fold change in experiment [3] (stronger effect = lower value) and in experiment [3] (setting [9]) were 0.92 (inactive) and 1.5, respectively. Moreover, the results for the cell count in experiment [3] (setting [10]) and in experiment [3] (setting [11]) were 8730 and 9490, respectively. Moreover, the z-score in experiment [4] is -0.285 (inactive).
Regarding `CCc1cccc(CC)c1NC1=NCCN1`, in experiment [2], the remaining activity was 115% (inactive). The results for the fold change in experiment [3] (setting [8]) and in experiment [3] (setting [9]) were 0.952 (inactive) and 1.79, respectively. Besides, the cell count was 8430 in experiment [3] (setting [10]) and 8850 in experiment [3] (setting [11]). For the same compound, the z-score in experiment [4] was -0.02 (inactive).
Turning to `NC1(c2ccccc2Cl)CCCCC1=O` (stereo not given), in experiment [2], the remaining activity was 88.2% (inactive). Besides, the fold change in experiment [3] (stronger effect = lower value) was 0.898 (inactive); in experiment [3] (setting [9]), 1.86. The cell count was 9020 in experiment [3] (setting [10]) and 10000 in experiment [3] (setting [11]). Besides, in experiment [4], the z-score was 1.53 (inactive).
Turning to `Cc1ccc2c(c1)C1(CCN(CCc3nc(-c4ccccc4)oc3C)CC1)OC(=O)N2`, the remaining activity in experiment [2] was 95% (inactive). Besides, the fold change in experiment [3] (setting [8]) was 0.966 (inactive); in experiment [3] (setting [9]) it was 1.87. In addition, the cell count in experiment [3] (setting [10]) amounted to 5420; in experiment [3] (setting [11]), 5610. For the same compound, in experiment [4], the z-score is -0.635 (inactive).
`COc1ccc2c(c1)c(CCN1CCOCC1)c(C)n2C(=O)c1cccc(Cl)c1Cl`: the inhibition in experiment [6] is -1% (inactive). Further, in experiment [7], the fluorescence ratio (interference) is 1.1 (inactive). Besides, the remaining activity in experiment [2] was 101% (inactive). The fold change in experiment [3] (setting [8]) is 0.915 (inactive); in experiment [3] (setting [9]), 1.25. Further, the figures for the cell count in experiment [3] (setting [10]) and in experiment [3] (setting [11]) were 6500 and 7100, respectively. Further, the z-score in experiment [4] is -0.005 (inactive).
As for `Cn1cc(C(=O)C(=O)N[C@H]2CN3CCC2CC3)c2ccccc21`, in experiment [2], the remaining activity was 92.5% (inactive). Further, the results for the fold change in experiment [3] (setting [8]) and in experiment [3] (setting [9]) were 0.891 (inactive) and 1.06, respectively. The cell count is 8410 in experiment [3] (setting [10]) and 9440 in experiment [3] (setting [11]). The z-score in experiment [4] was 0.935 (inactive).
For the compound `Oc1ccc2c3c1O[C@H]1c4oc5ccccc5c4C[C@@]4(O)C(C2)N(CC2CC2)CC[C@]314`, in experiment [2], the remaining activity was 104% (inactive). Further, the fold change in experiment [3] (stronger effect = lower value) was 0.944 (inactive); in experiment [3] (setting [9]) it was 0.874. Besides, the cell count in experiment [3] (setting [10]) was 9060; in experiment [3] (setting [11]), 9600. For the same compound, the z-score in experiment [4] was -0.325 (inactive).
With `COC1(C[S@@](=O)c2ccccc2)CCN(CCc2c[nH]c3ccc(F)cc23)CC1`, the remaining activity in experiment [2] was 113% (inactive). Also, the results for the fold change in experiment [3] (setting [8]) and in experiment [3] (setting [9]) were 0.956 (inactive) and 1.03, respectively. Moreover, the cell count in experiment [3] (setting [10]) is 8390; in experiment [3] (setting [11]) it was 8770. Further, the z-score in experiment [4] was -0.4 (inactive).
